The source of these data is PubChem BioAssay (NCI).

SMILES strings stand for the structures. The panel holds about 83,000 compounds, 20% with a hit somewhere; the sample as a whole holds those more often.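 Growth was measured after 48 h exposure to one concentration of compound in 96-well plates. Values under 10 count as active.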 Calls of active or inactive are those of the source.

The experiment deals with HL-60(TB) leukemia. Put plainly: NCI-60 one-dose screen, 48 h (100 = growth as untreated, 0 = no growth, -100 = all killed). The following applies: 10 µM unless noted.
`CO[C@H]1CC(c2ccc[nH]2)=N[C@]12O[C@@H](C)C[C@@H]1CCCCCCCc3ccc([nH]3)[C@H]12`: the growth is 17.5% (inactive).
For `C[C@H](c1nc2ccc(C#N)cc2[nH]1)[C@H]1CC[C@H]2[C@@H]3CCC4=CC(=O)CC[C@]4(C)[C@H]3CC[C@]12C`, the growth is 56.3% (inactive).
Turning to `COc1ccc(Cn2cc(C(=O)Nc3cccnc3Nc3ccccc3)nn2)cc1`, the growth was 104% (inactive).
`COc1ccc(-c2nc3sc(-c4cc(OC)c(OC)c(OC)c4)nn3c2/C=C2/C(=O)Nc3ccc(F)cc32)cc1`: the growth was 35.8% (inactive).
As to `COc1cc2cc(NCc3ccncc3)nc(C)c2cc1OC`, the growth was 103% (inactive).
For `Cn1cc(-c2nc(-c3c[nH]c4ncccc34)cs2)c2cc(Br)ccc21` the value was 79.1% (inactive).
The figure for `C=C(Cl)C(=NC(C)(C)C)Nc1ccccc1C` is 43.3% (inactive).
As to `Cc1c2cnccc2c(C)c2c1c1cc(CO)ccc1n2C`, the growth is -20% (active).
The figure for `Cc1nc2nc(SCC(=O)O)[nH]c2c(=O)[nH]1` is 94.7% (inactive); for `Clc1ccc(Nc2ncc(Cc3cccc(Cl)c3Cl)s2)cc1` it is 100% (inactive); for `CC/C=C\C/C=C\C[C@H](O)C/C=C1/C(=O)C=C[C@@H]1C/C=C\CCCC(=O)OC` it is -19.5% (active).
As for `CS(=O)(=O)Nc1cccc(-c2cc(-c3ccccc3Cl)c(C#N)c(N)n2)c1`, the growth was 8.6% (active).
`O=c1c2ccccc2n(C[C@H]2CO2)c2ccccc12`: the growth is -44.5% (active).
Regarding `COc1cc(/C=C2\CCCC3=C2N=C2SC=NN2C3c2cc(OC)c(OC)c(OC)c2)cc(OC)c1OC` (stereo not given), the growth is -1.19% (active).
Consider `COc1ccc(C(c2cc(OC)c(OC)c(OC)c2)n2ccnc2)cc1O` (stereo not given), for which the growth is -35.9% (active).
For `C#CCN1C(=O)c2ccccc2N(CC#C)C12CCN(Cc1cn(CC(=O)Nc3ccccc3C(N)=O)nn1)CC2` the value was 86.6% (inactive).
Take `CCCn1c(=O)[nH]c(N)c([C@H]2c3ccccc3Oc3[nH]c(=O)n(CCC)c(=O)c32)c1=O`: the growth is 32.9% (inactive).
Take `S=C(Nc1ccccc1)c1ccccn1`: the growth was 107% (inactive).
As to `CCOC(=O)CNN`, the growth was 113% (inactive).
Regarding `COC1=CC(=O)C(OC)=C(OC)C1=O`, the growth is 61.4% (inactive).
The figure for `N#Cc1c(N)nc(Cl)c(C#N)c1C(=O)c1ccccc1` is 6.29% (active); for `COc1ccccc1NS(=O)(=O)c1cccc(C(=O)Nc2ccc(Br)cc2)c1` it is 29.4% (inactive).
With `O=c1c2cc(Cl)ccc2oc2ccc(OCCCCCN3CCCCCC3)cc12`, the growth is 54.2% (inactive).
In the case of `COc1ccc2c(c1)c(C(=O)c1nc(-c3cn(C)c4ccccc34)no1)cn2C`, the growth is 92% (inactive).
For `c1ccc(-n2nnnc2-c2cccc3ccccc23)cc1`, the growth is -21.8% (active).
Take `c1coc(CNc2c3ccccc3nc3ccccc23)c1`: the growth is 93% (inactive).
Consider `COc1ccc(-c2nc(SCC(C)C)nc(N/N=C(/C)c3ccc(OC)c(OC)c3)c2C#N)cc1`, for which the growth is 89.4% (inactive).
With `C/C1=C\CC[C@@]2(C)O[C@H]2[C@H]2OC(=O)C(CN3CCN(CC4C(=O)O[C@H]5[C@H]4CC/C(C)=C/CC[C@@]4(C)O[C@@H]54)CC3)[C@@H]2CC1` (stereo not given in full), the growth was 98.7% (inactive).
For the compound `O=C(Nc1ccc2c(c1)-c1ccccc1C2)C1CC(=O)N(c2ccc3c(c2)OCO3)C1` (stereo not given), the growth was 112% [50 µM] (inactive).
`O=C(Nc1cccc([N+](=O)[O-])c1)NN1CCCCCC1`: the growth was 112% (inactive).
On to `COc1ccc(-c2[nH]c3ccc(OC)cc3c2/C=C(\C#N)S(=O)(=O)c2ccccc2)cc1`, for which the growth is 8.54% (active).
Consider `COc1ccc2nc(-n3nc(C)cc3C)c(-n3nc(C)cc3C)nc2c1`, for which the growth is 104% (inactive).
The figure for `CCCCC1COc2cccc3c(SCC(=O)N(C)c4cccc(Cl)c4)cc[n+]1c23` (stereo not given) is 102% (inactive).
As to `CCCCOc1nc2ccccc2cc1C1CNC(=O)c2ccccc2N1` (stereo not given), the growth was -8.72% (active).
Regarding `COc1cc(C(=O)N(C(C)C)C2CCCCC2)cc(OC)c1OC`, the growth is 96.7% (inactive).
For the compound `COc1ccc(-c2ccc(-c3ccc(C(=N)N)nc3)s2)cc1Cl`, the growth was -48.7% (active).
Regarding `COc1nc2c(c(=O)n1C)N=C1c3ccccc3C(=O)C1C(c1ccccc1)N2` (stereo not given), the growth was 112% (inactive).
For the compound `CNCCCNc1nc2ccccc2c2c(=O)c3cc(F)ccc3sc12`, the growth is -5.1% (active).
For `Cc1cc2c3ccccc3ccc2[n+]2ccccc12`, the growth is 46.2% (inactive).
Take `NC(=S)Nc1ccc2c(c1)Cc1ccccc1-2`: the growth was 77.4% (inactive).
